# Screening data deposited in PubChem BioAssay by National Center for Advancing Translational Sciences (NCATS).
# Sfp PPTase inh: Sfp phosphopantetheinyl transferase inhibition. Q9F4F7. Biochemical Sfp PPTase activity, qHTS. Potency, µM, inactives show largest response in the series, negative = inhibition, actives largely listed as inhibitors. 310,000 tested, 3.5% active;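 further: the enzyme is Sfp with the accession as filed and its product quenches rhodamine fluorescence; 0% = enzyme reaction without inhibitor and -100% = no enzyme wells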
#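 Step 1, compound plus 15 nM Sfp-PPTase, 15 min, room temperature. Step 2, add rhodamine-CoA (5 uM) and BHQ-2-YbbR (12.5 uM). Step 3, read 525/598 nm fluorescence at 0 and 30 min.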
# L3MBTL1 inh: inhibitors of human L3MBTL1; Q9Y468; AlphaScreen L3MBTL1–H3K9me1 peptide binding; Potency, µM (top dose mostly 57.1 µM), without a hit: top-dose activity, negative = inhibition, most hits filed as inhibitors; 230,000 tested, 0.66% active; further: on the % scale 0 is the no-effect control and ±100 the full control effect; nearly all actives have a fitted effect of over 60% in size
#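 AlphaScreen proximity signal between nickel-chelate acceptor and streptavidin donor beads (final 10 ug/mL) reports binding of 50 nM L3MBTL1 to 75 nM biotin-H3 K9me1 peptide; complex incubated with compounds 30 min at room temperature; cefsulodin titration as control.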
# HP1b binding inh: blocks HP1-beta chromodomain binding to methylated histone tails. AlphaScreen HP1-beta / biotin-H3K9me3 peptide binding. Potency, µM (series often up to 114 µM), for the others: top-dose activity change, negative = inhibition, usual class: inhibitors. 390,000 tested, 0.56% active. AID 540317; further: nearly all actives have a fitted effect of over 70% in size
# Target sequence (P83916 whole entry, looked up): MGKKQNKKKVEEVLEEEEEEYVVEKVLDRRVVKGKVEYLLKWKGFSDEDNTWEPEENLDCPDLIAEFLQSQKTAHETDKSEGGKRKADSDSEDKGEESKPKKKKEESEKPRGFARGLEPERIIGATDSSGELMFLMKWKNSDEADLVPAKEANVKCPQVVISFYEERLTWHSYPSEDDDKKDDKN
#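 HP1-beta protein (50 nM final) preincubated 30 min at room temperature with biotinylated H3(1-18)K9me3 peptide (50 nM) in PBS pH 7.4, 0.01% Tween-20, then compound added for 30 min. AlphaScreen streptavidin donor/nickel chelate acceptor beads (10 ug/mL final), 30 min dark, luminescence read.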
# G9a inh: G9a (human) methyltransferase inhibition; 350,000 tested, 8.8% active; G9a H3K9 monomethylation, AlphaScreen, 2 h; Potency, µM (top dose mostly 102 µM), without a hit: top-dose activity, negative = inhibition, most hits filed as inhibitors; further: on the % scale 0 is the no-effect control and ±100 the full control effect; nearly all actives have a fitted effect of over 75% in size
# Target sequence (Q96KQ7 913-1193 limits assumed): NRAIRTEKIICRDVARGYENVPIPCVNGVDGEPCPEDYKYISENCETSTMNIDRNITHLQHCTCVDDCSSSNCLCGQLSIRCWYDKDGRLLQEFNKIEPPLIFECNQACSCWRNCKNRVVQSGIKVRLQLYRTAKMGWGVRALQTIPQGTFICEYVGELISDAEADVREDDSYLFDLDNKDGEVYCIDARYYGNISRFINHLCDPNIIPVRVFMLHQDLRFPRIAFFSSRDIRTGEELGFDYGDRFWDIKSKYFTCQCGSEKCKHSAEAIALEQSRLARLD
#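 AlphaScreen read-out: biotin-H3K9 peptide (500 nM) methylation by 20 nM enzyme with 20 uM SAM, 2 h at room temperature after 15 min compound preincubation; anti-monomethyl H3K9 antibody plus donor/acceptor beads, 10 min dark.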
# JMJD2A Tudor: JMJD2A Tudor domain (human) inhibition; Potency, µM (highest dose often 114 µM), inactives show at the highest dose activity change, negative = inhibition, actives largely listed as inhibitors; O75164; 390,000 tested, 4.4% active; AlphaScreen JMJD2A-Tudor / H3K4me3 peptide binding; further: on the % scale 0 is the no-effect control and ±100 the full control effect; nearly all actives have a fitted effect of over 50% in size
# BAZ2B block: BAZ2B (human) inhibition; AID 504333; Potency, µM (highest dose often 114 µM), for inactives: top-dose activity change, negative = inhibition, usual class: inhibitors; AlphaScreen BAZ2B-H3K14Ac peptide displacement; Q9UIF8; 360,000 tested, 4.4% active; further: on the % scale 0 is the no-effect control and ±100 the full control effect; nearly all actives have a fitted effect of over 60% in size
#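 BAZ2B 50 nM plus b-H3(5-23)K14Ac 50 nM, PBS pH 7.4/0.01% Tween-20, 30 min RT; compound added (max 110 uM), 30 min RT; streptavidin donor/Ni-chelate acceptor beads 10 ug/mL final, 20 min dark; AlphaScreen read.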
# * hit, by the source's call; ? = inconclusive; / = no result shown; [ ] = remark or other dose. This is a sample that favours compounds with a hit; in the whole collection about 12% have one here. The call rests on the fitted dose curve; in most records, active means well fitted curve in the direction sought with a large enough effect; inconclusive means small, poorly fitted or top-dose-only effect, or another doubt; inactive means no such curve, though single readings can be large; an effect the other way counts as inactive or inconclusive. Potency means the concentration at half of the fitted maximal effect.
SMILES,Sfp PPTase inh,L3MBTL1 inh,HP1b binding inh,G9a inh,JMJD2A Tudor,BAZ2B block
Cc1sc(NC(=O)C2CCCCC2C(=O)O)c(C(N)=O)c1-c1ccccc1 (configuration not stated),1.7%,-2.7%,-9.0%,35.5µM*,-16.0%,-1.6%
O=C(COCc1cc(-c2ccc3c(c2)OCO3)on1)Nc1cc(Cl)ccc1O,/,/,22.3%,-4.5%[59 µM],1.7%,2.0%
CCCN1CCN(C(=S)Nc2sc(CC)cc2C(=O)OC)CC1,-5.1%,-20.2%,15.0%,50.1µM*,?,-36.8%
COc1ccc(Nc2oc(-c3ccco3)nc2S(=O)(=O)c2ccc(F)cc2)cc1,-1.7%,-7.0%,-6.2%,44.7µM*,?,?
c1ccc(-c2nc(NCC3CCCO3)c3ccccc3n2)nc1 (configuration not stated),?,-8.4%,53.5%,11.1%[59 µM],89.1µM*,?
O=C(CSc1n[nH]c(-c2ccccc2Cl)n1)N1CCN(c2ccc(F)cc2)CC1,/,/,9.5%[57 µM],-5.3%[59 µM],-14.3%,-2.5%
Cc1ccc(CCC(=O)Nc2ccc(Cl)cc2)o1,6.9%,-9.4%,7.4%,?,-10.4%,?
Cc1c(F)cccc1NS(=O)(=O)c1ccc2c(c1)c(C)cc(=O)n2C,-8.7%,/,40.8%,4.9%,-7.0%,50.1µM*
Cc1cccc(NC(=O)CSc2nc3ccccc3c3nc(CCn4cncc4C)nn23)c1,/,/,27.8%,?,?,-33.8%
Cc1nc(-c2ccc(C(=O)Nc3cccc(Br)c3)cc2)cs1,50.1µM*,2.3%,67.9%,2.2%,4.2%,?
CCCc1cc2c(c(=O)o1)C(O)C1OC1C2=O (configuration not stated),-23.6%,/,/,/,/,/
COc1ccc(Cc2nc(-c3cccs3)no2)cc1OC,-1.2%,9.3%,35.7%,50.1µM*,-2.1%,-0.3%
CC1(C)OC(c2ccccc2)=C/C(=C/C=C2C(=O)c3ccccc3C2=O)O1,-5.8%,/,?,2.51µM*,3.16µM*,1.41µM*
CC(=O)c1ccc(NS(=O)(=O)c2ccc3[nH]c(=O)[nH]c3c2)cc1,/,/,14.4%[57 µM],-20.3%[59 µM],-14.0%,-4.1%
CN(C)c1ccc(/C=C2/C(=O)N(c3ccc([N+](=O)[O-])cc3)N=C2N2CCOCC2)cc1,-17.0%,?,/,-6.2%[0.501 µM],/,7.08µM*
CC(NCC1COc2ccccc2O1)C1COc2ccccc2O1 (configuration not stated),?,/,-3.6%[57 µM],-26.9%,3.98µM*,?
CCOc1ccc(OCCN2CCCCC2)cc1,-16.8%,-11.1%,-11.3%,7.94µM*,10µM*,56.2µM*
CCOc1ccccc1/C=N/n1c(C)nc2ccccc2c1=O,6.7%,/,17.2%,-10.9%[2.33 µM],-8.3%,1.9%
CCC(c1nnnn1Cc1ccco1)N1CCN(C(=O)c2ccco2)CC1 (configuration not stated),-3.4%,2.4%,28.5%,2.4%[59 µM],?,?
CC(=O)N=c1sccn1CC(O)c1ccccc1 (configuration not stated),3.7%,/,31.0%,-4.4%,-8.7%,-21.9%
Cc1nc2ccccc2c(=O)n1NC(=O)c1ccc([N+](=O)[O-])cc1,15.6%,/,-2.3%,-50.4%,8.91µM*,/
Brc1ccccc1OCCN1CCCC1,/,/,79.4µM*,/,20µM*,/
CCOC(=O)Cn1c(=O)n(C2CCCCC2)c2nc(-c3ccc(CC)cc3)nc(C(N)=O)c21,/,/,16.2%[57 µM],9.8%[59 µM],-11.5%,-1.2%
O=C(O)CCNc1ccc(NCCC(=O)O)c2c1C(=O)c1ccccc1C2=O,-12.8%,/,14.1µM*,12.6µM*,22.4µM*,11.2µM*
O=C(Nc1cccc([N+](=O)[O-])c1)c1ccc(CSc2ccccc2)cc1,9.2%,-4.3%,23.5%,7.1%[12.7 µM],-12.7%,-8.1%
SMILES,Sfp PPTase inh,L3MBTL1 inh,HP1b binding inh,G9a inh,JMJD2A Tudor,BAZ2B block
CC(C)(C)C1=CC(=O)C(=O)C(C(C)(C)C)=C1,1.12µM*,-10.5%,?,1.58µM*,17.8µM*,28.2µM*
CCCCC1CCC(C(=O)Nc2ccc(S(=O)(=O)Nc3nccs3)cc2)CC1 (configuration not stated),9.3%,/,-4.6%,44.7µM*,-24.7%,-29.9%
Cc1ccc(C)c(OC(C)C(=O)Nc2ccc(S(=O)(=O)Nc3nccs3)cc2)c1 (configuration not stated),8.6%,/,?,11.2µM*,-33.1%,-28.1%
CCn1c(-c2ccccc2O)n[nH]c1=S,?,-0.4%,29.3%,14.1µM*,3.98µM*,-32.4%
O=C(CNC(=O)C1CCCCC1)Nc1cc(Cl)ccc1Cl,17.5%,6.4%,24.2%,1.0%[59 µM],-12.0%,2.4%
CCCc1ccc(-c2cc(N)n[nH]2)cc1,11.0%,/,8.7%,21.7%,-26.9%,79.4µM*
COC(=O)C1=C(C)N(c2ccc(OC)c(OC)c2)C(=O)/C1=C\c1ccco1,-15.2%,-8.5%,7.4%,?,-13.4%,35.5µM*
C[C@@H]1C[C@](C)(C(=O)c2ccc3c(c2)OCO3)C=C1c1ccc2c(c1)OCO2,-4.4%,/,/,/,/,/
O=C1CCCC/C1=C\Nc1ccccc1C(=O)O,-3.1%,-2.8%,13.4%,50.1µM*,?,-28.2%
COc1cc(NC(=O)Cn2nnnc2-c2ccccc2F)cc(OC)c1OC,/,/,49.3%,-2.8%[59 µM],-10.4%,-1.8%
Cc1cc(C)c2nc(N(Cc3cccnc3)C(=O)c3cccs3)sc2c1,/,/,3.5%,11.1%[59 µM],-16.2%,-3.7%
O=C(COc1ccccc1Cl)Nc1ccc(C(=O)O)cc1NC(=O)COc1ccccc1Cl,1.7%,/,0.9%,0.4%[12.7 µM],-12.5%,-5.3%
Fc1ccc2[nH]c(-c3cccs3)cc2c1,/,/,11.9%,5.0%[59 µM],-10.1%,-5.4%
Oc1cccc(Nc2ncnc3ccccc23)c1,-1.6%,/,33.4%,-5.0%[12.7 µM],-4.3%,2.4%
O=C(CN1CCCCC1)Nc1ccc(NC(=O)c2ccccc2Cl)cc1Cl,1.8%,6.2%,7.4%,10µM*,-19.0%,-4.8%
Cc1cc(C)c2c(=O)[nH]c(SCC(=O)Nc3ccccc3)nc2n1,-20.5%,-2.0%,21.4%,16.2%[59 µM],-15.1%,2.5%
O=C(O)c1cncc(Br)c1,14.1%,4.1%,31.5%,?,0.7%,-1.1%
